Laboratory results reported in ChEMBL document CHEMBL1157539, “Thousands of chemical starting points for antimalarial lead identification” (Nature, 2010).

Legend:
Type in all cases: functional
Plasmodium falciparum [1] = experiment: GSK_TCMDC: Inhibition of Plasmodium falciparum 3D7 in whole red blood cells, using parasite LDH activity as an index of growth. Test compounds present at 2uM
Plasmodium falciparum [2] = experiment: GSK_TCMDC: Inhibition of Plasmodium falciparum Dd2 in whole red blood cells, using parasite LDH activity as an index of growth. Test compounds present at 2uM
HepG2 = experiment: GSK_TCMDC: Percent inhibition of human HepG2 cell line. Test compounds present at 10uM.

Compound	Inhibition (Plasmodium falciparum [1])	Inhibition (Plasmodium falciparum [2])	Inhibition (HepG2)
N#Cc1ccc(N[C@@H](CC2CCCCC2)C(=O)Nc2ccc(-c3ccccc3)cc2)c2ccccc12.O=C(O)C(F)(F)F	100%	99%	34%
O=C(c1ccc([N+](=O)[O-])o1)N1CCN(c2ccccc2)CC1	94%	72%	44%
Nc1ccc(-c2ccc3ccnc(N)c3c2)cc1	100%	68%	38%
CC(C)Oc1ccc(C=CC(=O)Nc2noc3ccccc23)cc1	96%	95%	2%
COCCCC1C(=O)OC2CCCC21 (stereo not drawn)	93%	85%	0%
CCC(CC)NCc1c(O)ccc2c(CNC(CC)CC)c(O)ccc12.Cl	100%	94%	4%
CN1CCC(NCc2cccc(-c3cccc(S(=O)(=O)NCc4ccccc4)c3)c2)CC1.O=C(O)C(F)(F)F	100%	6%	57%
CCCC1N=C(N)N=C(N)N1c1ccccc1.Cl (stereo not drawn)	93%	0%	0%
CCOc1ccc(NC(C)=O)c(O)c1	96%	0%	6%
CCn1cc(CN2C(=O)C(c3ccccc3)(c3ccccc3)N=C2N)cn1.O=CO	95%	60%	7%
CC(=O)Nc1ncc(C(=O)Nc2cccc(-c3cccc(-c4nc5ccccc5[nH]4)c3)c2)s1	92%	38%	16%
